A short description of this test: chemical genetic growth profiling, strain panel (AID 1159580).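 Further: tested at 20 µM; growth read once vehicle control cultures reached saturation at 30 °C; 1 = growth at the plate median or of vehicle wells; lower values mean less growth of the strain.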 The settings on record: growth OD.
The mark [1] stands for this setting: S. cerevisiae deletion strains, locus YAL013W, strain DEP1, active compounds read low.
Where [2] appears, read: S. cerevisiae deletion strains, locus YGR078C, strain PAC10, active compounds read low.
Setting [3] is: S. cerevisiae deletion strains, locus YJR075W, strain HOC1, active compounds read low.
Where [4] appears, read: S. cerevisiae deletion strains, locus YNL128W, strain TEP1, active compounds read low.
The mark [5] stands for this setting: S. cerevisiae deletion strains, locus YNL153C, strain GIM3, active compounds read low.
The mark [6] stands for this setting: S. cerevisiae deletion strains, locus YNL322C, strain KRE1, active compounds read low.
Setting [7] is: S. cerevisiae deletion strains, locus YPL055C, strain LGE1, active compounds read low.
Where [8] appears, read: S. cerevisiae deletion strains, locus YPL241C, strain CIN2, active compounds read low.

Out of some 5,500 compounds screened, about 2,000 (36%) were called active. Not shown: some 18% with an inconclusive outcome. The list shows a part of the results. Unmarked numbers belong to inactive results. No stated cut-off is given here; in the data, active means normalized growth mostly below about 0.91 (no sharp cut-off); inconclusive means no clear call, values can overlap the other calls; inactive means mostly above about 0.92.

On to `CC(=O)CSc1nsc(SCC(C)=O)c1C#N`, for which the normalized growth under setting [1] is 1.01; the normalized growth (S. cerevisiae deletion strains, locus YBR229C, strain ROT2, active compounds read low) was 1; the normalized growth (S. cerevisiae deletion strains, locus YCL061C, strain MRC1, active compounds read low) was 1.01; the normalized growth (S. cerevisiae deletion strains, locus YDL101C, strain DUN1, active compounds read low) was 0.974; the normalized growth (S. cerevisiae deletion strains, locus YDL134C, strain PPH21, active compounds read low) is 1.01; the normalized growth (S. cerevisiae deletion strains, locus YDR150W, strain NUM1, active compounds read low) was 0.99. Moreover, the normalized growth runs as follows: (S. cerevisiae deletion strains, locus YEL061C, strain CIN8, active compounds read low) 1.02; under setting [2], 0.997; (S. cerevisiae deletion strains, locus YHR030C, strain SLT2, active compounds read low) 0.992; (S. cerevisiae deletion strains, locus YHR087W, strain rtc3, active compounds read low) 0.971; (S. cerevisiae deletion strains, locus YJR043C, strain POL32, active compounds read low) 1; under setting [3], 0.995. The normalized growth is 1.01 (S. cerevisiae deletion strains, locus YKL190W, strain CNB1, active compounds read low); 1.01 (S. cerevisiae deletion strains, locus YLR039C, strain RIC1, active compounds read low); 0.992 (S. cerevisiae deletion strains, locus YLR058C, strain SHM2 (second series), active compounds read low); 1 (S. cerevisiae deletion strains, locus YLR085C, strain ARP6, active compounds read low); 0.962 (S. cerevisiae deletion strains, locus YLR262C, strain YPT6, active compounds read low); 1.01 (S. cerevisiae deletion strains, locus YML094W, strain GIM5, active compounds read low). Also, the normalized growth is, setting by setting: (S. cerevisiae deletion strains, locus YMR219W, strain ESC1, active compounds read low) 0.989; (S. cerevisiae deletion strains, locus YMR263W, strain SAP30, active compounds read low) 0.996; under setting [4], 1.01; under setting [5], 0.979; (S. cerevisiae deletion strains, locus YNL298W, strain CLA4 (second series), active compounds read low) 0.988; under setting [6], 1.01. Moreover, the normalized growth by setting is: (S. cerevisiae deletion strains, locus YNR030W, strain Alg12, active compounds read low) 0.986; (S. cerevisiae deletion strains, locus YOL006C, strain TOP1, active compounds read low) 0.87; under setting [7], 0.903; under setting [8], 0.992; (S. cerevisiae deletion strains, locus YPR135W, strain CTF4, active compounds read low) 0.918; (S. cerevisiae strains, strain wild type, active compounds read low) 1.

Turning to `COc1ccc2[nH]c(I)c(CCNC(C)=O)c2c1`, the normalized growth reads like this: under setting [1], 1.03; (S. cerevisiae deletion strains, locus YAL040C, strain CLN3, active compounds read low) 0.959; (S. cerevisiae deletion strains, locus YCL061C, strain MRC1 (second series), active compounds read low) 1.01; (S. cerevisiae deletion strains, locus YDR363W, strain ESC2, active compounds read low) 1.02; (S. cerevisiae deletion strains, locus YER002W, strain NOP16, active compounds read low) 1.01; under setting [2], 1.02. The normalized growth was 0.998 (S. cerevisiae deletion strains, locus YGR229C, strain SMI1, active compounds read low); 1.11 [resistant] (active) under setting [3]; 1.1 under setting [4]; 0.997 under setting [5]; 1.01 (S. cerevisiae deletion strains, locus YNL175C, strain NOP13, active compounds read low); 1.01 (S. cerevisiae deletion strains, locus YNL197C, strain WHI3, active compounds read low). Besides, the normalized growth runs as follows: (S. cerevisiae deletion strains, locus YNL224C, strain SQS1, active compounds read low) 1.02; under setting [6], 1.02; under setting [7], 1.09; under setting [8], 1.01.

These data come from PubChem BioAssay AID1159580 (chemical genetic matrix, 2015).
